From PubChem BioAssay (NCI)
Compounds without any hit were thinned out: in the full panel of roughly 83,000, 20% have a hit.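 Negative percent growth values reflect cell death: -40 means 40% of the cells present at the start died, and -100 means all died.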 Active and inactive are the calls of the source. How the source made its calls: active means growth percent below 10; inactive means the rest.

Assays:
Test in all cases: NCI-60 one-dose screen, 48 h (100 = growth as untreated, 0 = no growth, -100 = all killed)
Conditions in all cases: 10 µM unless noted
[1] = system: SR leukemia
[2] = system: RPMI-8226 leukemia
[3] = system: OVCAR-8 ovarian
[4] = system: OVCAR-5 ovarian
[5] = system: OVCAR-4 ovarian
[6] = system: SK-OV-3 ovarian
[7] = system: IGROV1 ovarian
[8] = system: HS 578T breast
[9] = system: NCI/ADR-RES ovarian
[10] = system: T-47D breast
[11] = system: BT-549 breast
[12] = system: MDA-MB-435 melanoma
[13] = system: SW-620 colon
[14] = system: MCF7 breast
[15] = system: HCT-116 colon
[16] = system: HCC-2998 colon
[17] = system: KM12 colon
[18] = system: OVCAR-3 ovarian

Measured: growth

CCNC(=O)N1CCc2cc(OC)c(OCCc3ccc(OC)cc3)cc2C1c1ccc(Cl)cc1C (stereo not drawn)
active: [1] 6.29% | [8] 1.75% | [11] -1.91% | [15] 9.84%
inactive: [2] 20% | [3] 27.3% | [4] 32.9% | [5] 51.7% | [6] 54.9% | [7] 23.4% | [9] 13.5% | [10] 57% | [12] 15.9% | [13] 21.4% | [14] 16.3% | [16] 17.1% | [17] 16.5%

CCOc1cccc(-c2nc3sccn3c2-c2ccnc(S(C)(=O)=O)n2)c1
inactive: [1] 68.2% | [2] 97.1% | [3] 102% | [4] 106% | [5] 87% | [6] 112% | [7] 94.2% | [8] 102% | [9] 103% | [10] 65.8% | [11] 122% | [12] 95% | [13] 103% | [14] 36% | [15] 92.6% | [16] 80.8% | [17] 87.6%

COc1cccc(/C=C(/C)c2ccc3cccc(OC)c3[o+]2)c1O
inactive: [1] 92.1% | [2] 93.1% | [3] 100% | [4] 104% | [5] 98% | [6] 107% | [7] 94.5% | [18] 114% | [9] 107% | [10] 100% | [13] 106% | [14] 90.9% | [15] 102% | [16] 120% | [17] 99.1%

COc1ccc(/C=C/C(=O)c2cccc(NC(=O)CSc3nc4ccccc4c(=O)n3-c3ccccc3)c2)cc1OC
inactive: [1] 73% | [2] 67.9% | [3] 102% | [4] 111% | [5] 98.8% | [6] 120% | [7] 105% | [8] 100% | [9] 105% | [10] 88.2% | [11] 115% | [12] 101% | [13] 94.1% | [14] 69.2% | [15] 86.2% | [16] 111% | [17] 95.9%

O=S(=O)(NC1c2ccccc2C[C@H]1O)c1ccc(Cl)cc1Cl (stereo partly drawn)
inactive: [1] 87.2% | [2] 107% | [3] 98.4% | [4] 102% | [5] 97.4% | [6] 97.3% | [7] 99.2% | [8] 93.7% | [9] 99.5% | [10] 93.7% | [11] 126% | [12] 94.1% | [13] 102% | [14] 95.5% | [15] 98.1% | [16] 97% | [17] 96.3%

CCNC(=O)N1CCc2cc(OC)c(OCCc3ccc(OC)nc3)cc2C1c1ccc(C)cc1C (stereo not drawn)
inactive: [3] 15.5% | [4] 31.4% | [5] 52.5% | [6] 54% | [7] 17.2% | [10] 61% | [12] 10% | [13] 19.6% | [14] 14% | [16] 13%
active: [1] 7.67% | [2] 9.18% | [8] -2.81% | [9] 7.35% | [11] -6.5% | [15] 8.5% | [17] 9.57%

COc1ccc(NC(=O)Nc2ccc3c(ccn3C(=O)c3cccc(F)c3)c2)cc1
inactive: [1] 42.7% | [2] 78.9% | [3] 89.1% | [4] 62.3% | [5] 48.1% | [6] 106% | [7] 69.1% | [18] 13.5% | [9] 65.5% | [10] 75.9% | [12] 74.9% | [13] 60.2% | [14] 60.4% | [15] 45.8% | [16] 86.8% | [17] 53%

CCNC(=O)N1CCc2cc(OC)c(OCCc3ccc(OC)c(N)c3)cc2C1c1ccc(C)cc1C (stereo not drawn)
inactive: [1] 15.3% | [2] 20.1% | [3] 24.4% | [4] 33.5% | [5] 57.6% | [6] 52.8% | [7] 21.4% | [8] 11.7% | [9] 17.9% | [10] 65.8% | [12] 13.4% | [13] 23.2% | [14] 17.2% | [16] 20.6% | [17] 12.5%
active: [11] -10.9% | [15] 9.82%
